Source: PubChem BioAssay
CYP2C9 inhib: human CYP2C9 inhibition; P11712; CYP2C9 Supersomes, luciferin-H conversion, luminescence; inhibition, % at 5 µM; actives 20% (n = 96,000); AID 777;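 active = blocking of liver enzyme CYP2C9 beyond about 50% at 5 µM, limit read from the data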
cytoskel mod: cytoskeleton assembly modification. HUVEC TNFa F-actin phalloidin imaging, high content. inhibition, % at 2 µM. actives 0.18% (n = 91,000). AID 836;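 active = inhibition above the batch mean plus 3 SD and confirmed as a hit by visual image inspection, cut at about 30% in these data, passing the limit was not always enough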
CYP2C19 act: increases human CYP2C19 enzyme activity | P33261 | recombinant CYP2C19, luciferin-H EGE luminescence; active compounds read high; 0 = fully inhibited enzyme, 1 = untreated enzyme | activation factor at 5 µM | 96,000 tested, under 10 active | AID 1025;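 active = activation factor of at least 2 at 5 µM in the primary screen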
Target sequence (P33261 whole entry, looked up): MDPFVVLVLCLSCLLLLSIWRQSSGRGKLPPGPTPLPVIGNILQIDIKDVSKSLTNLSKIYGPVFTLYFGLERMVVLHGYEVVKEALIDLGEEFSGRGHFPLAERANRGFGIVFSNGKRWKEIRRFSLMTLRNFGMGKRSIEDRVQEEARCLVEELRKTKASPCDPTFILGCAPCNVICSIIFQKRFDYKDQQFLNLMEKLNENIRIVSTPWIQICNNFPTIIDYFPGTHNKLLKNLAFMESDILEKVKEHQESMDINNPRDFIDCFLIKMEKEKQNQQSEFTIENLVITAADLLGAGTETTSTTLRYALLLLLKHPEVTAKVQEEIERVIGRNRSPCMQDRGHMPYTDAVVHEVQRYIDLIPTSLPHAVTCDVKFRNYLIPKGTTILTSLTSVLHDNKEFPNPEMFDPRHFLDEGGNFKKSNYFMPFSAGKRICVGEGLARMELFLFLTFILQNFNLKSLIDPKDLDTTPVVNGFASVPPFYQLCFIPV
CYP2C19 inhib: blocks human cytochrome P450 2C19; inhibition, % at 5 µM; P33261; CYP2C19 Supersomes, luciferin-H EGE luminescence, 30 min; actives 21% (n = 96,000);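 active = CYP2C19 inhibition above a set limit at 5 µM in the primary screen, cut at about 50% in these data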
E-sel TNF inh: TNF alpha driven E-selectin expression inhibition; actives 0.71% (n = 120,000); inhibition, % at 2 µM; HUVEC TNFa-induced E-selectin immunofluorescence, high content;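 active = inhibition above the batch mean plus 3 SD, and confirmed as a hit on visual image review, cut at about 43% in these data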
CYP2C9 act: increases human cytochrome P450 2C9 activity. P11712. recombinant CYP2C9, luciferin-H conversion, luminescence; active compounds read high; factor 1 = untreated enzyme, 0 = blocked. activation factor at 5 µM. actives 1.4% (n = 96,000). AID 1024;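 active = activation factor of 2 or more for CYP2C9 at a 5 µM dose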
A number is an active result; n = inactive; x = not tested or not shown. This is a sample that favours compounds with a hit; in the whole collection about 22% have one here.

SMILES	CYP2C9 inhib	cytoskel mod	CYP2C19 act	CYP2C19 inhib	E-sel TNF inh	CYP2C9 act
Cn1c(=O)c2c3c(sc2n2c(SCc4ccccc4)nnc12)CCCC3	x	x	x	x	n	x
Nc1nc(SCC(=O)Nc2ccccc2)[nH]c(=O)c1NC(=O)c1cccs1	x	x	x	x	n	x
O=C(Nc1ccc(Cl)c(Cl)c1)c1ccc(Cn2c(=O)[nH]c3ccsc3c2=O)cc1	x	x	x	x	n	x
COCCCn1c(SCc2ccccc2)nc2cc(OC)c(OC)cc2c1=N	64	n	n	54	n	n
OC1(c2ccc3ccccc3c2)CCN(Cc2ccccc2)C1 (stereo not given)	n	n	n	79.9	n	n
CCOc1cccc(Oc2ncccc2C(=O)/C(C#N)=C/N(C)C)c1	n	n	n	n	n	n
Cc1ccc(-c2nnc(SCC(=O)N/N=C/c3c(C)nn(-c4ccccc4)c3C)n2-c2ccccc2)cc1	x	x	x	x	n	x
COc1ccc(N2CCN(C(=O)C3CCC(Cn4c(=S)[nH]c5ccccc5c4=O)CC3)CC2)cc1 (stereo not given)	81	x	n	83	n	n
CCc1nnc(NC(=O)C2Cc3ccccc3CN2S(=O)(=O)c2c(C)c(C)cc(C)c2C)s1 (stereo not given)	61	n	n	n	n	n
COc1ccc(C(O)c2nc3ccccc3s2)cc1 (stereo not given)	n	n	n	62	x	n
COc1cccc(NC(=O)Cn2nc(Cc3cccnc3)c3ccccc3c2=O)c1	59	n	n	n	x	n
CCn1c(COc2cccc(OC)c2)nnc1SCC(=O)Nc1ccccc1C(=O)OC	n	n	n	n	x	n
CCc1nnc(NC(=O)CSc2nnc(COc3ccccc3)n2-c2ccc(C)cc2)s1	n	90	n	n	x	n
O=C(Cc1cccs1)N1CCCC(c2nc3c(nnn3Cc3ccc(F)cc3)c(=O)[nH]2)C1 (stereo not given)	57	n	n	n	n	n
COc1ccc2c(c1OC)C(=O)N(c1ccc3c(c1)CCC3)C2=O	x	n	x	x	n	x
CC(=O)/C(C(=N)N1CCN(c2cccc(Cl)c2)CC1)=C(\C)O	n	n	n	n	n	n
Cc1cc(C)nc(SCc2nnc(SCc3ccccc3Cl)o2)n1	n	n	n	78	n	n
C=CCOC(=O)C1=C(C)NC(=O)NC1c1cn(-c2ccccc2)nc1-c1cccs1 (stereo not given)	79	n	n	68	n	n
CC(c1ccco1)N(C(=O)COc1ccc(Cl)cc1Cl)c1ccccn1 (stereo not given)	n	n	n	n	n	n
COC(=O)c1ccc(-c2ccco2)n1Cc1ccccc1Cl	63	n	n	n	n	n
CC(=O)c1cn(C)c(=O)n(C)c1=O	x	x	x	x	n	x
O=C1CCCC2=C1C(Cc1ccccc1)C1=C(CCCC1=O)O2	n	n	n	82	x	n
Cc1ccccc1NC(=S)NC(NC(=O)COc1ccccc1)C(Cl)(Cl)Cl (stereo not given)	72	n	n	61	n	n
CC(=O)c1c[nH]c(C(=O)NCC2CCCO2)c1 (stereo not given)	n	n	n	68.8	n	n
CCc1ccc(C(=O)CSc2ncn[nH]2)cc1	n	n	n	75	x	n
SMILES	CYP2C9 inhib	cytoskel mod	CYP2C19 act	CYP2C19 inhib	E-sel TNF inh	CYP2C9 act
O=C(Cn1nnc(-c2ccccc2)n1)Nc1ccc2c(c1)OCO2	n	n	n	n	n	n
CCOC(=O)c1cnn(-c2nc(C)cc(C)n2)c1N	n	n	n	n	x	n
COc1ccc(C)cc1-n1[nH]nnc1=S	x	x	x	x	n	x
O=C(CN1CCN(c2ccccn2)CC1)Nc1ccc(Oc2ccccc2)cc1	53	n	n	n	n	n
CCOc1ccc(C(=O)NCc2cccs2)cc1	n	n	n	67	n	n
CCCOc1ccc(S(=O)(=O)NCCCN2CCOCC2)c2ccccc12	n	n	n	99	n	n
O=C(/C=C/c1ccccc1)CC(O)(c1ccccc1)C(F)(F)F (stereo not given)	n	n	n	65	n	n
CC(C)CCN1CC(O)=C(c2nc3ccccc3[nH]2)C1=N	59.6	n	n	68.2	n	n
OCCN1CCN(c2cc(-c3ccccc3)c3ccccc3n2)CC1	x	x	x	x	n	x
O=C(CC12CC3CC(CC(C3)C1)C2)Nc1cccc2ncccc12	n	n	n	50.6	x	n
CC(C)(C)c1ccc(NC(=O)c2ccccc2)c([N+](=O)[O-])c1	x	x	x	x	n	x
CC(=O)c1ccc(OCCCC(=O)Nc2cccc(S(=O)(=O)N(C)C)c2)cc1	x	x	x	x	n	x
CC1CN(S(=O)(=O)c2ccccc2)CC(C)O1 (stereo not given)	n	n	n	n	n	n
Cc1cc(C)nc(SCc2nnc(SCC(=O)Nc3nccs3)n2Cc2ccco2)n1	63	n	n	n	x	n
CC(c1ccon1)N(C)Cc1c(C(=O)N(C)Cc2ccccc2)nc2ccccn12 (stereo not given)	x	x	x	x	n	x
COc1cc(CC(=O)NCc2ccco2)cc(OC)c1OC	n	n	n	n	n	n
COc1cccc(-n2c(COc3ccc(C)cc3)nnc2SCC(N)=O)c1	n	n	n	67	n	n
CC(C)(C)C1CCc2onc(C(=O)Nc3cnn(Cc4ccc(F)cc4)c3)c2C1 (stereo not given)	n	n	n	n	n	n
CC(=O)Oc1ccc(CCC(C)OC(C)=O)cc1 (stereo not given)	n	n	n	n	n	n
CCC(=O)N1CCN(c2ccc(Cl)cc2NC(=O)Cc2ccc(Cl)cc2)CC1	n	n	n	51	n	n
CC(NC(=O)Cc1ccsc1)c1ccc(S(N)(=O)=O)cc1 (stereo not given)	n	x	n	n	n	n
CCOC(=O)c1ccc(N2CCN(c3ccccc3F)CC2)c(NC(=O)Nc2ccccc2)c1	x	x	x	x	n	x
O=C(Cn1c(=O)oc2cc(S(=O)(=O)N3CCc4ccccc43)ccc21)NC1CCCC1	64	n	n	n	x	n
CCOC(=O)Cc1csc(NC(=O)c2ccncc2)n1	56	n	n	78	x	n
COc1ccc2c(CC(=O)NCc3ccc4c(c3)OCO4)coc2c1	89	n	n	96	n	n
SMILES	CYP2C9 inhib	cytoskel mod	CYP2C19 act	CYP2C19 inhib	E-sel TNF inh	CYP2C9 act
CCOc1ccccc1N(CC(=O)Nc1ccc2c(c1)OCCO2)S(C)(=O)=O	77	n	n	n	x	n
CCC(Sc1nc2ccc(N)cc2s1)C(=O)Nc1nccs1 (stereo not given)	62	n	n	77	n	n
CCOc1ccc(NC(=O)c2ccncc2)cc1	73	n	n	73	n	n
C=CC[N+]1(CC#CCOC(c2ccccc2)c2ccccc2)CCOCC1	n	n	n	n	n	n
CCOCCCNc1nc2c(c(=O)n(C)c(=O)n2C)n1CCCc1ccccc1	82	n	n	68	n	n
O=S(=O)(c1cccc(C(F)(F)F)c1)N1CCN(c2ccccc2)CC1	n	n	n	n	n	n
CCC(C)(C)n1nnnc1CN1CCC(c2nc3ccc(C)cc3[nH]2)CC1	66.4	n	n	n	n	n
Cc1nc2c(-c3ccc(F)cc3)c(C)nn2c(C)c1CCC(=O)N1CCN(c2ccccc2)CC1	56.0	n	n	50.0	n	n
Cc1ccc(-c2nnn(CC(=O)N(CC(=O)NC3CCCCC3)c3ccc(F)c(Cl)c3)n2)o1	x	n	x	x	n	x
CCOc1cccc2cc(-c3cn4cc(C)ccc4n3)c(=O)oc12	n	x	n	n	n	n
Cc1ccc(-n2c(C)cc3c2CC(C)(C)CC3=O)cc1C	n	n	n	n	n	n
